TrxR1 substrate = qHTS Assay for Substrates of Mammalian Selenoprotein Thioredoxin Reductase 1 (TrxR1): qHTS | 390,000 compounds, 0.01% hits | purified TrxR1 substrate turnover, NADPH consumption readout | Potency, µM (top dose mostly 114 µM), inactives show at the top dose activity change, negative = substrate turnover; note: potency is the fitted concentration of half-maximal effect; % is set by controls: 0 for no effect and ±100 for the full control effect; nearly all actives have a fitted effect of over 50% in size
Target sequence (O89049 whole entry, looked up): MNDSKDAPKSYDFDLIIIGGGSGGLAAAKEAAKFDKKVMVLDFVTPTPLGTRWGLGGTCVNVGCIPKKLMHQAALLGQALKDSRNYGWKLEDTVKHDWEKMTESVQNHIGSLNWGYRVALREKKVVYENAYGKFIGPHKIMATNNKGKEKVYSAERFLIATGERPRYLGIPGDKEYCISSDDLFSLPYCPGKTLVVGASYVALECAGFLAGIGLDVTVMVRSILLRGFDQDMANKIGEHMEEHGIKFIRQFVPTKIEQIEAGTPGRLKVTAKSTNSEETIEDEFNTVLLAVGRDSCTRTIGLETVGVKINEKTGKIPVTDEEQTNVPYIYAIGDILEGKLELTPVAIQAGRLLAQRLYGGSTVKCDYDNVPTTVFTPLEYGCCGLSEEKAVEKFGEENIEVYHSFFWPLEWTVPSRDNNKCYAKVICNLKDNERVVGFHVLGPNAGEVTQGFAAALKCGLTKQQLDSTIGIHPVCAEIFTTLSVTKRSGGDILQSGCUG
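Rat TrxR1, dispensed at 90 nM, was prereduced with 400 uM NADPH (final) for 5 min at ~22 deg C, then incubated with compound 15 min before 400 uM selenite. A first-read NADPH fluorescence drop versus no-compound background flagged substrates.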
Apoferritin bind = qHTS Assay for Identification of Novel General Anesthetics | 350,000 compounds, 0.074% hits | Potency, µM (highest dose often 77.5 µM), inactives show top-dose activity change, negative = displacement, most hits filed as inhibitors | AID 485281, 2010 | apoferritin/1-aminoanthracene competitive binding, fluorescence | Ferritin light chain (Equus caballus), P02791; note: potency is the fitted concentration of half-maximal effect; % is set by controls: 0 for no effect and ±100 for the full control effect; nearly all actives have a fitted effect of over 20% in size
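In PBS, apoferritin at 10 uM is loaded with 1-AMA from a 50% saturated solution. After 10 min of compound exposure at ambient temperature, reduced 535 nm fluorescence indicates probe displacement.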
ClpP mod = qHTS Assay for Activators of ClpP; ATP-dependent Clp protease proteolytic subunit (Bacillus subtilis (strain 168)), P80244; purified B. subtilis ClpP, FRET peptide cleavage, 20 min; Potency, µM (doses to about 57.5 µM), inactives show at the top dose activity change, negative = active; 340,000 compounds, 1.9% hits; AID 651965, 2013; active = well fitted falling curve with a large enough effect; inconclusive = small, poorly fitted or top-dose-only effect; inactive = no such curve, though single readings can be large or run the other way; note: potency is the fitted concentration of half-maximal effect; the source files actives as falling curves though it sought activators and does not explain the sign; nearly all actives have a fitted effect of over 65% in size
Target sequence (P80244 whole entry, looked up): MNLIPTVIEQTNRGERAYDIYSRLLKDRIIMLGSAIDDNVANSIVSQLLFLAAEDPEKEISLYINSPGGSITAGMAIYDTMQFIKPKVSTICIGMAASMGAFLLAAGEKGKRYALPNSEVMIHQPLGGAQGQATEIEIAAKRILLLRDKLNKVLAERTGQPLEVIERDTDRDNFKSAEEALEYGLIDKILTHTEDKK
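Buffer: 100 mM Tris/HCl pH8, 100 mM KCl, 0.05% low protease BSA, 2.5% glycerol, 0.01% Tween-20. ClpP 10 microg/mL final; 20 min RT; delta FRET normalized to ADEP and DMSO controls.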
miR-21 act = qHTS Assay for Modulators of miRNAs and/orActivators of miR-21. HeLa miR-21 FLuc reporter, luciferase, 48 h. Potency, µM (highest dose often 38.3 µM), inactives show top-dose activity change, positive = activation, actives largely listed as activators. 340,000 tested, under 10 active. AID 2288, 2010;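 note: % of control where 0% means no effect; miR-21 action dims this reporter so a rising signal means less miR-21 action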
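HeLa cells endogenously expressing miR-21, stably carrying CMV-driven firefly luciferase with a downstream miR-21 binding site, 2000 cells/well. Titrations up to approximately 40 uM, 48 hours; luciferase luminescence read.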
rTrxR1 inhibitor = qHTS Assay for Inhibitors of Mammalian Selenoprotein Thioredoxin Reductase 1 (TrxR1): qHTS | Potency, µM (highest dose often 114 µM), for the others: top-dose activity change, negative = inhibition, actives largely listed as inhibitors | recombinant rTrxR1, NADPH fluorescence consumption, selenite substrate | 390,000 compounds, 1% hits | Thioredoxin reductase 1, cytoplasmic (Rattus norvegicus), O89049 | AID 588453, 2011; note: potency is the fitted concentration of half-maximal effect; % is set by controls: 0 for no effect and ±100 for the full control effect; nearly all actives have a fitted effect of over 65% in size
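Rat TrxR1 (90 nM in the dispensed reagent) was pre-reduced with 400 uM NADPH for 5 min at room temperature, then incubated with compound for 15 min. After 400 uM selenite was added, NADPH fluorescence (Ex 340/Em 450 nm) was followed for 8 min.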
* marks the source's active call; other numbers are inactive results; ? = inconclusive; nt = not tested or not shown; ! = not confirmed by another sample; [ ] = remark or other dose. Only some compounds are listed: those with a hit (about 2.5% of all), similar ones and a draw of the others. Unless noted, calls come from the whole dose curve; as a rule, active = well fitted curve in the direction sought with a large enough effect; inconclusive = small, poorly fitted or top-dose-only effect, or another doubt; inactive = no such curve, though single readings can be large; an effect the other way counts as inactive or inconclusive.

SMILES	TrxR1 substrate	Apoferritin bind	ClpP mod	miR-21 act	rTrxR1 inhibitor
CN1CCN(CCCNC(=O)Cn2nc(-c3ccccc3)ccc2=O)CC1	10%	3%	-11%	-6%	28%
CCCCNC(=O)[C@@H]1CC=C[C@@H]2CCN(Cc3ccccc3)C(=O)[C@@H]21	-2%	nt	0%	nt	17%
Cc1ccc(N2CCN(C(=O)NCc3noc4ccccc34)CC2C)cc1 (stereo not drawn)	7%	-7%	0%	-4%	10%
CCCC(c1nnnn1CCc1ccccc1)N1CCC(C(N)=O)CC1 (stereo not drawn)	14%[57.1 µM]	0%	-2%	-8%	17%[57.1 µM]
O=C(Nc1ccc2nc3n(c(=O)c2c1)CCCCC3)c1cc([N+](=O)[O-])ccc1F	-4%	?	2%	?	-9%
COc1ccc(CCNc2oc(Cc3ccccc3)nc2C#N)cc1OC	-8%	-15%	-1%	1%	1%
CC(C)(C)CC(C)(C)Nc1c(-c2ccc(O)cc2)nc2cnccn12	76%[57.1 µM]	nt	22µM*	nt	14%[57.1 µM]
COc1ccc(C(=O)Oc2c(Sc3ccc(Cl)cc3)c(C)nn2C(C)(C)C)cc1OC	-9%	-5%	-2%	30%	2%
COc1ccc(Cl)cc1NC(=O)[C@H]1O[C@@H]2OC(C)(C)O[C@@H]2[C@H]2OC(C)(C)O[C@H]21	-3%	-6%	?	-21%	1%
Cc1ccc(NC(=O)Cn2nc(C)c3nn(-c4ccc(Cl)cc4)c(C)c3c2=O)cc1C	6%[57.1 µM]	2%	-4%	0%	26%[57.1 µM]
CCOc1ccc(CCNC(=O)c2cc3c(s2)-c2c(C)cccc2OC3)cc1	93%	38%	4%	-1%	31%
O=C1NC(=Nc2ccccc2)S/C1=C\C=C\c1ccco1	-11%	-21%	0%	-7%	79µM*
CCCCNC(=O)CC1N=C2c3ccccc3N=C(SCC(=O)NCc3ccccc3Cl)N2C1=O (stereo not drawn)	32%	-10%	18µM*	2%	-8%
Cc1ccc(S(=O)(=O)NCc2ccccc2)cc1C(=O)N(C)Cc1ccccc1F	-14%	-10%	16µM*	2%	-8%
O=C(O)Cc1ccc2sc(-c3ccccc3)nc2c1	8%	4%	?	-27%	5%
CN(C)S(=O)(=O)c1cccc(NC(=S)NC23CC4CC(CC(C4)C2)C3)c1	-5%	-14%	nt	7%	-8%
Clc1ccccc1Cn1c(/C=C/c2ccco2)nc2ccccc21	-1%	-6%	28µM*	-1%	50µM*
COC(=O)c1sc2nc[nH]c(=O)c2c1C	4%	-5%	16µM*	-6%	-17%
CC1(C)C(=O)C=CC(=O)C(C)(C)C(=O)C=CC(=O)C(C)(C)C2=CC=C(O2)C(C)(C)C(=O)C=CC1=O	-8%	nt	1%	nt	16µM*
COc1ccc(C2=CC(=O)OC3(CCCCC3)O2)cc1	-7%	?	-2%	-9%	-4%
CN1C(=O)C2(OCC(C)([N+](=O)[O-])CO2)c2ccccc21 (stereo not drawn)	-1%	-7%	nt	-1%	4%
COc1ccc(CCNC(=O)CCSCc2ccccc2Cl)cc1OC	-1%[57.1 µM]	?	-2%	-8%	8%[57.1 µM]
Cc1csc2nc(COC(=O)c3cccc(NC(=O)COc4ccccc4Cl)c3)cc(=O)n12	11%[57.1 µM]	-9%	1%	14%	20%[57.1 µM]
COc1cccc(NC(=O)Cn2nnc(-c3nc(-c4ccccc4)no3)c2N)c1	-2%[57.1 µM]	3%	-19%	-33%	29%[57.1 µM]
CCOC(=O)c1oc2ccccc2c1NC(=O)c1ccccc1OC	15%	-22%	35µM*	-8%	33%
SMILES	TrxR1 substrate	Apoferritin bind	ClpP mod	miR-21 act	rTrxR1 inhibitor
CC(=O)Nc1cccc(CP(=O)(c2ccccc2)c2ccccc2)c1	10%[57.1 µM]	5%	32µM*	5%	14%[57.1 µM]
CCOc1ccc(S(=O)(=O)NCc2ccc(F)cc2)c2cccnc12	68%	?	25µM*	-10%	-9%
CN1C(C(=O)c2ccccc2)=C(NC(=O)c2ccccc2Br)c2ccccc2S1(=O)=O	-1%	0%	1%	0%	10%
Cc1cc(OCc2nn[nH]n2)c2c(C)c(Cc3ccccc3)c(=O)oc2c1	76%[57.1 µM]	-8%	32µM*	-7%	34%[57.1 µM]
C=C(C)COc1ccc(-c2nc(N)nc(C)c2-c2ccc(OC)cc2)c(O)c1	-3%	?	25µM*	-14%	-20%
C=CCn1c(-c2ccc(OC)cc2)nc2nc3ccccc3nc21	130%	79%	25µM*	-27%	-7%
O=C(Nc1ccc(Cl)c(C(F)(F)F)c1)C(Cc1ccccc1)NS(=O)(=O)c1cccc2nsnc12 (stereo not drawn)	-4%	0%	7%	20%	6%
CSc1cccc(Nc2cc(C(=O)NCCCN(Cc3ccccc3)C(C)C)c3ccccc3n2)c1	-5%[57.1 µM]	383%	35µM*	?	24%[57.1 µM]
Cn1c(/C=C/c2ccc([N+](=O)[O-])o2)nc2ccccc2c1=O	-12%	-11%	-3%	?	10µM*
Cc1cccc(Cn2ncc(Cl)c(Cl)c2=O)c1	-7%	?	-1%	?	50µM*
COc1ccc(-c2c(NC(=O)C(C)C)n(C)c3ccccc3c2=O)cc1	62%	0%	28µM*	1%	?
C=C(C)C1(O)OC(=O)C=C1OC (stereo not drawn)	5%	6%	0%	0%	14µM*
C=C1C=C(C(F)F)n2ncc(C(=O)NC(C)CC)c2N1 (stereo not drawn)	5%	nt	0%	nt	10%
Cn1nc(-c2ccncc2)nc2c(=O)n(C)c(=O)nc1-2	20µM*	nt	2%	nt	20µM*
COc1ccc(S(=O)(=O)NCC(c2ccco2)S(=O)(=O)c2ccc(C)cc2)cc1C (stereo not drawn)	1%[57.1 µM]	-2%	0%	0%	11µM*
Cc1c(Nc2cc(Cl)c3nonc3c2[N+](=O)[O-])c(=O)n(-c2ccccc2)n1C	-7%[57.1 µM]	-24%	nt	?	0.63µM*
CC(=O)Nc1c(S(=O)(=O)c2ccccc2)c2nc3ccccc3nc2n1Cc1ccccc1	42%	239%	16µM*	7%	19%
CCc1ccc(S(=O)(=O)c2nnn3c2nc(Nc2cccc(C)c2C)c2sccc23)cc1	50%	-9%	204%	-3%	31%
Cc1ccc2cccc(OCC(=O)NCc3ccco3)c2n1	-5%	-16%	-9%	3%	?
CC(OC(=O)Cc1ccsc1)C(=O)Nc1ccc(Cl)cn1 (stereo not drawn)	0%	nt	25µM*	nt	7%

Screening results deposited in PubChem BioAssay by National Center for Advancing Translational Sciences (NCATS).
